This is a sample that favours compounds with a hit; in the whole collection about 2.2% have one here.
Autophagy mod: autophagy modulation, high-content screen; MEF GFP-LC3 puncta imaging; test concentration mostly 10 µM; calls only at 10 µM (by protocol); 190,000 tested, 0.98% active; AID 463193;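 active = percentage of spot-positive cells more than 3 SD above its plate mean, without a fluorescence outlier flag or 80% toxicity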
Arbovirus inh: blocks arbovirus infection. arbovirus infection cell-based antiviral screen. inhibition, % at 10 µM. 200,000 tested, 0.37% active. AID 1251; in the data active = inhibition above about 30%
Ins promoter up: MIN6 insulin promoter up-regulation; MIN6 insulin promoter-GFP reporter, high-content imaging; active compounds read high; z-score at 5 µM; AID 1625; 190,000 tested, 0.3% active;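 active = z-score above 3 at 5 µM with at least 500 cells counted in the well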
NCF1 inh: p47phox (human) inhibition; inhibition, % at 24.7 µM; p47phox/p22phox peptide binding, fluorescence polarization, 2 h; 220,000 tested, 0.53% active; AID 1274;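 active = inhibition above about 30%, limit read from the data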
Target sequence (P14598 whole entry, looked up): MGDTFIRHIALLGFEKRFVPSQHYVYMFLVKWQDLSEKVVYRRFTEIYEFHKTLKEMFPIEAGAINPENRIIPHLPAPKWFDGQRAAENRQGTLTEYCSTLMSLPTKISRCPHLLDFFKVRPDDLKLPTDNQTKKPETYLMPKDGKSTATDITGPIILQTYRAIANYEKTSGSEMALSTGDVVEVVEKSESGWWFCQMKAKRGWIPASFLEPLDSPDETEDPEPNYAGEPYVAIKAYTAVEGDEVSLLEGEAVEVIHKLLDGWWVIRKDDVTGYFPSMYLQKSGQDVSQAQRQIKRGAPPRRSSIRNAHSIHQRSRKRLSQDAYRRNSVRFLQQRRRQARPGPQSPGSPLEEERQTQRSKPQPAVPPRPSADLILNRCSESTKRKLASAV
Efa HMGR inh: E. faecalis class II HMG-CoA reductase inhibition; 190,000 tested, 0.41% active; inhibition, % at 10 µM; purified E. faecalis HMGR, NADPH absorbance 340 nm kinetic;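 active = inhibition above a set limit, the median over all tested compounds plus 3 SD, cut at about 9.5% in these data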;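 note: enzyme runs in reverse so mevalonate oxidation gives rising NADPH absorbance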
Redox H2O2 prof: compounds producing H2O2 with reducing agent – biochemical, NIH compound library profiling, artefact control for MLSCN library redox annotation, primary screen; DTT-dependent redox cycling H2O2, phenol red/HRP absorbance; 100% = 100 µM peroxide control, 0% = buffer; activation, % at 10 µM; 200,000 tested, 0.03% active;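 active = activation of at least 50% relative to the plate's high and low controls in the primary single-dose screen; inactive = activation below 50%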;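 note: compound incubated with DTT at 0.8 mM final as the reducing agent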
Numbers stand for hits; i = inactive; ? = inconclusive; nt = not tested or not shown; + = active, no number; ! = a repeat was not active.

SMILES	Autophagy mod	Arbovirus inh	Ins promoter up	NCF1 inh	Efa HMGR inh	Redox H2O2 prof
Cc1nc(NC(=O)/C=C/c2ccccc2)sc1C(=O)N1CCCCC1	i	i	nt	i	i	i
Cc1[nH]c2c(C)cccc2c1CCNS(=O)(=O)c1cccc([N+](=O)[O-])c1	+	i	nt	i	i	i
Cc1ccc(S(=O)(=O)Nc2ccc(Cl)cc2C(=O)c2ccc(F)cc2)cc1	i	i	i	i	i	i
Cc1ccc(C)c2nc(SCC(=O)Nc3ccc4c(c3)OCO4)c(C#N)cc12	nt	nt	i	i	nt	nt
Cc1cccc(N=C2NC(=O)/C(=C/c3cccn3C)S2)c1C	nt	nt	i	i	nt	nt
CC(=O)Nc1c(C)ccc(CNC(=O)COc2cc(C)ccc2C)c1C	i	i	i	i	i	i
CC(=NCCc1c(C)[nH]c2ccc(OCc3ccccc3)cc12)C1=C(O)CC(c2ccccc2)CC1=O (centres undefined)	i	i	i	i	13	i
Cc1cccc(OCC(O)Cn2c(=N)n(CCN3CCCCC3)c3ccccc32)c1 (centres undefined)	+	i	i	i	i	i
Cc1cc(C)c2c(N)c(C(=O)c3ccccc3)oc2n1	i	i	i	i	i	i
CCOC(=O)c1c(C)[nH]c(C(=O)C(C)Cl)c1C (centres undefined)	i	i	i	i	9.8	i
Cc1c(Cl)cccc1N=c1c([N+](=O)[O-])nn(-c2ccccc2)n1O	+	i	nt	i	i	i
Cn1c(CO)cnc1SCc1ccc(F)cc1	i	i	i	i	15	i
N#Cc1c(NC(=O)c2ccc(Br)o2)n(-c2ccccc2)c2nc3ccccc3nc12	nt	nt	i	i	nt	nt
COc1ccc2[nH]c(=O)c(CN(CCCN(C)C)C(=O)Nc3ccc(F)cc3)cc2c1	i	30	i	i	i	i
CCOC(=O)c1nc(N2CCN(C(=O)OCC)CC2)c2c3c(sc2n1)CCCC3	+	i	i	i	i	i
CCOc1ccc2c(c1)C(c1ccc(C)cc1)=NNC(c1ccc(OC)cc1)=N2	i	i	i	i	i	i
Cc1ccc(CNC(=O)COC(=O)CCCOc2ccc(Cl)cc2Cl)cc1	i	i	nt	72	i	i
O=C(NCc1cccc(Cl)c1)c1ccc(-c2csnn2)cc1	nt	nt	i	116	nt	nt
CCCCOc1ccc2ccccc2c1C=O	+	i	i	i	i	i
CC(C)CC(=O)Nc1ccc2ccccc2c1	i	i	i	91!	i	i
Cc1cccc(N2CCN(C(=O)N3CCCCC3)CC2)c1C	i	i	i	i	i	i
CC1CCN(S(=O)(=O)c2ccc3c(c2)c(=O)c(C(=O)N2CCCCC2)cn3C)CC1	i	i	4.9	i	i	i
CCN(Cc1ccccc1)c1ccc(/C=N/N=C(N)N)cc1	i	i	nt	47	i	i
CN1CCN(S(=O)(=O)c2ccc(NC(=S)NC(=O)c3ccccc3)cc2)CC1	i	i	i	i	i	i
CCOC(=O)NC1(C(F)(F)F)C(=O)N(Cc2ccccc2)C2=C1C(=O)CC(C)(C)C2 (centres undefined)	i	i	i	i	i	i
SMILES	Autophagy mod	Arbovirus inh	Ins promoter up	NCF1 inh	Efa HMGR inh	Redox H2O2 prof
[N-]=[N+]=CC(=O)CC(c1ccccc1)N1C(=O)c2ccccc2C1=O (centres undefined)	i	i	i	51	i	i
Nc1c(C(=O)N2CCCC2)sc2nc(-c3ccccc3)ccc12	nt	nt	i	i	nt	nt
O=C(c1ccc(S(=O)(=O)c2cccc(Cl)c2)c([N+](=O)[O-])c1)N1CCN(Cc2ccccc2)CC1	i	i	nt	i	i	i
CCN1C(=O)/C(=C/C=C2/Sc3ccccc3N2CCO)SC1=S	i	i	i	i	i	i
CC(C)c1cc(C(=O)Nc2cc(Br)ccc2O)no1	i	i	i	i	i	i
S=c1[nH]nc(NCCCN2CCOCC2)s1	nt	nt	i	78	nt	nt
COc1c2ccccc2c(OC)c2ccccc12	+	i	i	i	i	i
O=C(Nc1ccc(F)cc1)C1CC(=O)n2ncnc2N1 (centres undefined)	i	i	i	i	i	i
CCOCCCNC(=O)c1cc2sc(Cl)cc2n1CC	+	i	i	i	i	i
CCOC(=O)CSc1nc(C2CC2)cc(-c2ccc(F)cc2)c1C#N	i	i	i	i	i	i
Cc1cc(S(=O)(=O)N2CCN=C2c2ccccc2)c(Cl)cc1Cl	i	i	i	i	i	i
COc1ccc(-n2c(Cc3cccn3C)nnc2SCC(=O)Nc2cccc(NC(C)=O)c2)cc1	i	i	i	i	i	i
O=C(NC1CCCCC1)N(Cc1nc2ccccc2c(=O)[nH]1)C1CCCC1	i	i	i	31	i	i
CN1CCc2c(sc(NC(=O)c3cc4cc([N+](=O)[O-])ccc4s3)c2C(N)=O)C1	+	i	?	77	i	i
CCOC(=O)/C=c1\s/c(=C\c2sccc2C)c(=O)n1CC(=O)NCc1ccc(C)cc1	+	i	i	i	i	i
CCCc1cc(=O)[nH]c(SCC(=O)NC)n1	i	72	i	i	i	i
COc1ccc(C(=O)CSc2cc(C)nc3nc(C)nn23)cc1OC	i	i	nt	129	i	i
CC(C)(C)Cc1nc(-c2ccc(Cl)cc2)no1	i	i	nt	i	i	i
C/C(=C\C(=O)c1ccc(Cl)cc1)Nc1ccc(N2CCOCC2)cc1	+	i	i	i	i	i
CCCCCC(=O)Nc1cccc(C2=NOC3(C2)C[C@H](C(N)=O)N(C(=O)CC)C3)c1 (some centres undefined)	nt	nt	i	i	nt	nt
CS(=O)(=O)Nc1ccccc1C(=O)Nc1cc(Cl)cc(Cl)c1	i	i	i	i	i	i
Cc1cnc(NC(=O)c2cc3c(C)nn(-c4ccccc4)c3s2)s1	i	i	i	i	i	i
CCOc1cccc2cc(-c3nnc(NCc4ccc5c(c4)OCO5)s3)c(=O)oc12	+	i	i	67	i	i
COC(=O)c1sc(-c2ccccc2)cc1NC(=O)C1CC1	i	i	nt	i	i	i
CC(=O)c1ccc(OCc2cccc(C(F)(F)F)c2)cc1O	i	i	i	i	i	i
SMILES	Autophagy mod	Arbovirus inh	Ins promoter up	NCF1 inh	Efa HMGR inh	Redox H2O2 prof
COc1ccc(-c2csc3nc(C(C)C)oc(=O)c23)cc1OC	i	i	i	i	i	i
Cn1cc(Br)c(C(=O)Nc2sc3c(c2C(N)=O)CCC3)n1	i	i	i	i	i	i
CSc1ccccc1C(=O)NCC(c1ccco1)N1CCCCC1 (centres undefined)	i	i	i	i	12	i
CCCNc1nc2c(c(=O)n(C)c(=O)n2C)n1CCc1ccccc1	i	i	i	i	i	i
CN1CCN(NC(=O)c2ccc(S(=O)(=O)N3CC4(C)CC3CC(C)(C)C4)cc2)CC1 (centres undefined)	nt	nt	i	i	nt	nt
CCSc1nc2c(cnn2-c2ccc(C)c(C)c2)c(=O)[nH]1	i	i	i	i	i	i

Screening results: PubChem BioAssay, several laboratories
